{
  "source": "PubChem BioAssay (NCATS)",
  "note": "Values joined by “and” are separate entries in the source; they are usually repeats but may differ in a detail not shown here. Identical values can stand only once. Inconclusive results are not listed. A number with no mark means an inactive call. Active and inactive are the calls of the source. Calls follow the shape of the dose curve; as a rule, active = well fitted cell-killing curve with a large enough effect; inconclusive = small, poorly fitted or top-dose-only effect, or effect the other way; inactive = no such curve, though single readings can be large or run the other way. Potency is read from the fitted curve at half-maximal effect.",
  "data": [
    {"test": "Viability qHTS for spleen associated tyrosine kinase inhibitor (SYKi) drug resistant MV4-11 cells (AID 1963824); also: nearly all actives have a fitted effect of over 35% in size", "details": "SYKi-resistant MV4-11 viability, CellTiter-Glo, 72 h; series mostly up to 45 µM; viability, % of control: at the top concentration", "source_text": "Department of Medicine, Hematology/Oncology\nUniversity Hospital Frankfurt, Germany.\nTrials have shown promising clinical activity of the selective SYK inhibitor entospletinib in patients with high expressing HOXA9/MEIS1 acute leukemias. As the development of resistance mechanisms is a common problem in the use of targeted drugs, we performed a chemical library screen to identify drug sensitivities in SYK inhibitor resistant AML cells. […] Glucocorticoids are potent immunosuppressants which work in part by inhibiting the transcription of cytokine genes.\nDescribed herein is a viability screen to look for activity in the SYK inhibitor drug resistant cell line against four NCATS compound libraries (MIPE 5.0, NPC, NPACT, and Kinase) totaling 11372 compounds. Active hits were reacquired for confirmation and further secondary assay testing.\nSEQUENCE No. (e.g., 1, 2, 3, etc.); […] (e.g., Cells, Incubation, Reagent, etc.); VALUE; DESCRIPTION.\n1; Media; 2uL; white, solid-bottom Corning assay plate.\n2; Compounds; 23nL; Echo acoustic dispenser.\n3; Cell; 5uL; 500 cells per well.\n4: Incubation; 72hr; 37 C, 5% CO2, 95% humidity.\n5; Reagent; 3uL; CellTiter-Glo reagent (Promega).\n6; Incubation; 10min; room temperature.\n7; Detection; Luminescence; ViewLux plate reader (PerkinElmer).\nNOTES (numbers refer to Sequence numbers above\n1. Quantitative high-throughput screening (qHTS) of small molecule compounds was conducted on drug resistant SYKi MV4-11 cell line.\n2. Twenty-three nanoliter of small molecule compounds were added to each assay plates using the Echo acoustic dispenser (Beckman Coulter).\n3. Cells were seeded into the assay plates at a final density of 500 cells in 5uL of media per well using the Multidrop Combi dispenser.\n4. Plates were covered with stainless steel gasketed lids and incubated for 72 hours at standard cell culture conditions.\n5. Viability was assessed by adding 3uL of CellTiter-Glo detection reagent (Promega).\n6. Plates were covered with gasket lids and incubated for 10 minutes at room temperature.\n7. Luminescence was measured on a ViewLux plate reader (PerkinElmer).", "values": [
      {"smiles": "COC(=O)[C@@H](O)[C@H]1[C@@]2(C)CC3(O)[C@@H](C(=O)[C@H]2O)[C@]24O[C@]25CC(=O)O[C@@H](c2ccoc2)[C@]5(C)CCC4[C@]13C", "note": "(stereo not given in full)", "viability, % of control": "110% [at 17.3 µM]"},
      {"smiles": "CN1C[C@@H]2c3ccccc3Oc3ccc(Cl)cc3[C@H]2C1", "Potency": "18.6 µM (active)"},
      {"smiles": "CC(C)[C@@H](C)/C=C/[C@@H](C)[C@H]1CC[C@H]2C3=CC=C4C[C@@H](O)CC[C@]4(C)[C@H]3CC[C@]12C", "viability, % of control": "102% [at 17.3 µM]"},
      {"smiles": "OCc1ccccc1O[C@@H]1O[C@H](CO)[C@@H](O)[C@H](O)[C@H]1O", "Potency": "inactive"},
      {"smiles": "COc1cc(/C=C/C(=O)O[C@@H]2C[C@](O)(C(=O)O)C[C@@H](O)[C@H]2O)ccc1O", "viability, % of control": "110%"},
      {"smiles": "COc1cc(/C=C/C(=O)OC2CC(C)=C(C(=O)O)/C2=C/CO[C@@H]2O[C@H](CO)[C@@H](O)[C@H](O)[C@H]2O)ccc1O", "note": "(stereo not given in full)", "viability, % of control": "81.6% [at 17.3 µM]"},
      {"smiles": "NCc1ccc(OCCCc2sc(-c3ccc4c(c3)/C(=N/Nc3nc5ccccc5s3)CCC4)nc2C(=O)O)cc1", "Potency": "9.34 µM (active)"},
      {"smiles": "O=C(O)COCCN1CCN([C@H](c2ccccc2)c2ccc(Cl)cc2)CC1", "viability, % of control": "79.1%"},
      {"smiles": "COc1ccc2cc(-c3nc(-c4ccc(S(C)=O)cc4)[nH]c3-c3ccncc3)ccc2c1", "note": "(stereo not given)", "Potency": "9.34 µM (active) and 13 µM (active)"},
      {"smiles": "CC(C)(C)n1nc(Cc2cccc3ccccc23)c2c(N)ncnc21", "Potency": "13 µM (active)"},
      {"smiles": "O=c1[nH]ccc2nc(-c3ccc(CN4CCC(c5nc(-c6ccccn6)n[nH]5)CC4)cc3)c(-c3ccccc3)cc12", "Potency": "9.2 µM (active)"},
      {"smiles": "CCN1CCN(Cc2ccc(-c3cc4c(N[C@H](C)c5ccccc5)ncnc4[nH]3)cc2)CC1", "Potency": "1.86 µM (active)"},
      {"smiles": "Cc1ccc(NS(=O)(=O)c2ccc3c(c2)CCC(=O)N3)cc1C", "Potency": "9.2 µM (active)"},
      {"smiles": "O=C(Nc1nnc(-c2ccco2)o1)c1cc(-c2ccccc2)nc2ccccc12", "Potency": "13.2 µM (active)"},
      {"smiles": "Cc1cc(Nc2nc(-c3ccccc3)nc3ccccc23)n[nH]1", "Potency": "0.366 µM (active)"},
      {"smiles": "C=C1/C(=C\\C=C2/CCC[C@]3(C)[C@@H]([C@H](C)CCCC(C)(C)O)CC[C@@H]23)C[C@@H](O)C[C@@H]1O", "Potency": "1.48 µM (active)"},
      {"smiles": "COC(=O)Nc1nc2ccc(C(=O)c3cccs3)cc2[nH]1", "Potency": "42.2 nM (active) and 118 nM (active)"},
      {"smiles": "CCOC(=O)CCN(C(=O)c1ccc2c(c1)nc(CNc1ccc(C(=N)N)cc1)n2C)c1ccccn1", "viability, % of control": "91%"},
      {"smiles": "C/C=C(\\C)C(=O)O[C@H]1[C@H](O)[C@]2(COC(C)=O)[C@H](O)C[C@]3(C)C(=CCC4[C@@]5(C)CC[C@H](O[C@@H]6O[C@H](C(=O)O)[C@@H](O[C@@H]7O[C@H](CO)[C@@H](O)[C@H](O)[C@H]7O)[C@H](O)[C@H]6O[C@@H]6O[C@H](CO)[C@@H](O)[C@H](O)[C@H]6O)[C@](C)(CO)C5CC[C@]43C)[C@@H]2CC1(C)C", "note": "(stereo not given in full)", "viability, % of control": "97.8% [at 9.25 µM]"},
      {"smiles": "CCCCS(=N)(=O)CCC(N)C(=O)O", "note": "(stereo not given)", "Potency": "17.1 µM (active)"},
      {"smiles": "CC(=O)OCC1=C[C@H](O)[C@@H]2C(C(=O)O)=CO[C@@H](O[C@@H]3O[C@H](CO)[C@@H](O)[C@H](O)[C@H]3O)[C@H]12", "viability, % of control": "87.4% [at 17.3 µM]"},
      {"smiles": "C=C(CCO)C(=O)OCC1OCC(OC(=O)C(=C)CCO[C@@H]2O[C@H](COC(=O)C(=C)CCO[C@@H]3O[C@H](CO)[C@@H](O)[C@H](O)[C@H]3O)[C@@H](O)[C@H](O)[C@H]2O)C(O)C1O", "note": "(stereo not given in full)", "viability, % of control": "74.6% [at 17.3 µM]"},
      {"smiles": "CN1CCN(C2CCC(n3cc(-c4ccc(Oc5ccccc5)cc4)c4c(N)ncnc43)CC2)CC1", "note": "(stereo not given)", "Potency": "58 nM (active) and 74.2 nM (active)"},
      {"smiles": "COc1cc(/C=C/C(=O)O[C@H]2CC[C@]34C[C@]35CC[C@]3(C)[C@@H]([C@H](C)CCC=C(C)C)CC[C@@]3(C)[C@@H]5CC[C@H]4C2(C)C)ccc1O", "Potency": "16.4 µM (active)"},
      {"smiles": "CCNC(=O)Nc1ccc2ncc(Nc3ccc(C)cc3)nc2n1", "viability, % of control": "115%"},
      {"smiles": "O=C(C1OC1/C=C/c1ccc2c(c1)OCO2)N1CCCCC1", "note": "(stereo not given)", "viability, % of control": "75.4%"},
      {"smiles": "CC[C@@H](N)CNc1ccnc(-c2cc(-c3cnn(C)c3)ccc2O)n1", "Potency": "1.64 µM (active)"},
      {"smiles": "O=C1c2ccccc2-c2c(NCCc3ccccc3)c(=O)[nH]c3cccc1c23", "Potency": "23.1 µM (active)"},
      {"smiles": "O=c1[nH]c2cc(C(F)(F)F)c(N3CCOCC3)cc2n(CP(=O)(O)O)c1=O", "viability, % of control": "89.6%"},
      {"smiles": "COc1cc(O)cc(C)c1C(=O)OC1C(CO)OC(OC2C(O)C(O)C(O)C(O)C2O)C(O)C1O", "note": "(stereo not given)", "viability, % of control": "63.5% [at 17.3 µM]"},
      {"smiles": "CCC(C)/C=C(C)/C=C/C1=CC2=C(Cl)C(=O)C(C)(O)C(=O)C2(O)C(OC)O1", "note": "(stereo not given)", "Potency": "10 µM (active)"},
      {"smiles": "COc1cc(/C=C/C(=O)OC[C@H]2O[C@H](O[C@]3(CO)O[C@H](CO)[C@@H](O)[C@@H]3O)[C@H](O)[C@@H](O)[C@@H]2O)cc(OC)c1O", "viability, % of control": "103% [at 17.3 µM]"},
      {"smiles": "NC(=O)c1cc[n+](CC2=C(C(=O)[O-])N3C(=O)[C@@H](NC(=O)Cc4cccs4)[C@H]3SC2)cc1", "viability, % of control": "79%"},
      {"smiles": "O=C(OC[C@@]1(O)CO[C@@H](O[C@H]2[C@H](Oc3ccc(O)cc3)O[C@H](CO)[C@@H](O)[C@@H]2O)[C@@H]1O)c1ccc(O)cc1", "viability, % of control": "91% [at 17.3 µM]"},
      {"smiles": "COCCOC(=O)C1=C(C)NC2=C(C(=O)CC(c3ccccc3OC)C2)C1c1cccc(O)c1", "note": "(stereo not given)", "Potency": "2.35 µM (active) and 5.8 µM (active)"},
      {"smiles": "CCCCC(=O)N1c2ccccc2NC2=C(C(=O)CCC2)C1c1ccccc1Cl", "note": "(stereo not given)", "Potency": "8.2 µM (active)"},
      {"smiles": "COc1cc2c(cc1OC)[C@@H]1C(=O)c3ccc4c(c3O[C@@H]1CO2)C=CC(C)(C)O4", "Potency": "146 nM (active) and 166 nM (active)"},
      {"smiles": "CCN(CC)CC(=O)OCC(=O)[C@@]1(O)CC[C@H]2[C@@H]3CCC4=CC(=O)CC[C@]4(C)[C@H]3[C@@H](O)C[C@@]21C", "viability, % of control": "84.9%"},
      {"smiles": "O=C(Nc1ccc(C(=O)O)c(O)c1)c1ccccc1", "viability, % of control": "78.4%"},
      {"smiles": "CC1=CC(=O)CC(C)(C)C1/C=C/C(C)O[C@@H]1O[C@H](CO)[C@@H](O)[C@H](O)[C@H]1O[C@@H]1OC[C@](O)(CO)[C@H]1O", "note": "(stereo not given in full)", "viability, % of control": "69.3% [at 17.3 µM]"}
    ]}
  ]
}
